Data on 73 sequences can be found in the supplement of paper PMC10338343.

± gives the standard deviation. The full ranking holds about 6,600 sequences; the median of “pre-steady-state target cleavage rate” is about 0.07, and the highest 2% start at about 0.72. Many of the other results were omitted from the sample, so the highest values are more common in it than they were.
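Also: 1 nM active piRISC with 0.1 nM target library at 33 °C single turnover.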

The test system of the assay is MIWI (PIWIL1) piRISC loaded with Kctd7 piRNA (30 nt). The assay can be described thus: pre-steady-state target cleavage rate (min^-1); MIWI and MILI are mouse PIWI proteins and EfPiwi is from a freshwater sponge; tags in brackets are library labels; higher = faster piRNA-guided slicing of the target. Conditions: guide: Kctd7 piRNA 5'p-UGUUAAUCUCUCAGAGAAGGUGACAGUGAU; auxiliary factor: 500 nM mouse GTSF1. The method in brief: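 Reactions were run for 0–8 or 0–960 min at 33 °C in HEPES–potassium acetate buffer, combining 1 nM active affinity-purified piRISC with one synthetic guide, […] transcribed, DNA-blocked target RNA library and, in some cases, 500 nM GTSF1 partner protein. Sequencing of uncleaved targets followed, with normalisation to depth and to weakly complementary targets. Three trials were pooled, k3 was capped at 0.0001 min^-1, and the pre-steady-state cleavage rate was taken from a burst-and-steady-state fit.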
For the sequence UAGUGACUGACCUUCUCUGAGAGAUUAUGA, the “pre-steady-state target cleavage rate” value came to 0.00985 ± 0.0048. In the case of UAGUCUGUCUCCUUCUGUGAGAGAUUAACA it was 0.536 ± 0.028; in that of UAGACUGUCACCGUUCUCUGAGAGAUUAACA, 0.625 ± 0.041; in that of UUCAGUGUCACCAUCUCUGAGAGAUUAACA, 0.585 ± 0.037. In the case of UUCACUGUCACCUUCUCUGAGAGUUUAUCA it was 0.27 ± 0.061; in that of UACACUGUCAGCUUCUCUGAGAGAUUAACA, 0.655 ± 0.027. In the case of UAGACUGUCACCUUCUGUGAGAGAUAUUGA it was 0.0117 ± 0.004; in that of UUCUGUGUCACCUUCUCUGAGAGAUUAACA, 0.224 ± 0.022; in that of AUCACUGUCACCUUCUCUGAGAGAAUUAACA, 0.738 ± 0.13.

Regarding UACACUCUCACCUUCACUGAGAGAUUAACA, the “pre-steady-state target cleavage rate” value was 0.256 ± 0.02.

UUCACUGUCUGCUUCUCUGAGAGAUUAACA: the “pre-steady-state target cleavage rate” value came out at 0.639 ± 0.038. Take UAGACUGUCACUUUCUCUGAGAGAUUAACA: the “pre-steady-state target cleavage rate” value was found to be 0.8 ± 0.043. In the case of UAGUCAGUCACCAUCUCUGAGAGAUUAACA it was 0.706 ± 0.04; in that of UUCACUGAUCACCUUCUCUGAGAGAUUAACA, 0.653 ± 0.052.

With AUCACUGUCACCUUCUCUGAGAGUUUAUCA, the “pre-steady-state target cleavage rate” value was determined as 0.753 ± 0.19. Consider UUUACUGUCACCUUCUCUGAGAGAUUAACA, for which the “pre-steady-state target cleavage rate” value amounted to 0.708 ± 0.026. In the case of AUACACUGUCACCUUCUCUGAGAGAUUAACA it was 0.752 ± 0.05; in that of UAGUGACACACCAUCUCUGAGAGAAUAACA, 0.0218 ± 0.0057. In the case of AUCACUGUCACCAUCUCUGUGAGAUUAACA it was 0.259 ± 0.021. As to UAGACAGUCACCUUCUCUGAGAGAUUAUCA, the “pre-steady-state target cleavage rate” value was 0.252 ± 0.029.

Turning to UAGUGACUCUGCUUCUCUGAGAGAUUAACA, the “pre-steady-state target cleavage rate” value turned out to be 0.00843 ± 0.0019.

Regarding UAGUGAGUCACCUUGUCUGAGAGUUUAACA, the “pre-steady-state target cleavage rate” value was found to be 0.0617 ± 0.013. In the case of UAGUGACAGACCUUCUCUGUGAGUUUAACA it was 0.0139 ± 0.0037.

Turning to UAGUGACUCACCUUCUCUGAGAGGAUUAACA, the “pre-steady-state target cleavage rate” value worked out at 0.172 ± 0.015. In the case of AUCACAGUCACCAUCUCUGAGAGAUUAACA it was 0.771 ± 0.036; in that of UAGUGACUCACGAUCUCUGAGAGAUUAACA, 0.00958 ± 0.0018. As for UAGUCUGUCACCGUUCUCUGAGAGAUUAACA, the “pre-steady-state target cleavage rate” value stood at 0.651 ± 0.041. In the case of UACACUUGUCACCUUCUCUGAGAGAUUAACA it was 0.631 ± 0.088; in that of UAGACUGUCACCUUGCUCUGAGAGAUUAACA, 0.358 ± 0.049; in that of UAGUCUCGUCACCUUCUCUGAGAGAUUAACA, 0.571 ± 0.025. Turning to AUCACUGUCACCUUCCCUGAGAGAUUAACA, the “pre-steady-state target cleavage rate” value was determined as 0.449 ± 0.064. Regarding AUCCACUGUCACCUUCUCUGAGAGAUUAACA, the “pre-steady-state target cleavage rate” value stood at 0.712 ± 0.046. In the case of UAGACUGUCACCUUCUCUCUGAGAUUAACA it was 0.0118 ± 0.0026; in that of UAGUGUGUCACGAACUCUGAGAGAUUAACA, 0.0752 ± 0.0083; in that of UACACUGUCACCUUGUCUGAGAGAUUUUGA, 1.02 ± 0.24. Consider UACAGUGUCACCUUCUCUGAGUGAUUAACA, for which the “pre-steady-state target cleavage rate” value was 0.0377 ± 0.0077. In the case of AACACAGUCACCUUCUCUGAGAGAUUAACA it was 0.736 ± 0.032; in that of UACACUGUCACUUCUCUGAGAGAUUAACA, 0.577 ± 0.038; in that of UAGAGUGUCACCUACUCUGAGAGAUUAACA, 0.765 ± 0.042.

Regarding UAGUCUGUCACCUUCUCUGAGACAUUAUCA, the “pre-steady-state target cleavage rate” value amounted to 0.0172 ± 0.0056.

Turning to UAGACUGUGACCAUCUCUGAGAGAUUAACA, the “pre-steady-state target cleavage rate” value was 0.359 ± 0.025. In the case of UAGUGACUCACCUUCUGUGAGAGAUUAAGA it was 0.088 ± 0.02; in that of UAGUGACACACGUUGUCUGAGAGAUUAACA, 0.0596 ± 0.011. With UUCACAGUCACCAUCUCUGAGAGAUUAACA, the “pre-steady-state target cleavage rate” value was found to be 0.747 ± 0.039. In the case of UAGACAGUCACCAUCUCUGAGAGAUUAACA it was 0.68 ± 0.042. In the case of AUCACUGUCACCUUUUCUGAGAGAUUAACA it was 0.748 ± 0.029; in that of AUGACUGUCACCUACUCUGAGAGAUUAACA, 0.736 ± 0.042; in that of AUCACUGGUCACCUUCUCUGAGAGAUUAACA, 0.742 ± 0.047.

With UAGUGUGUCACCUUCUCUGAGAGAGUAACA, the “pre-steady-state target cleavage rate” value was 0.394 ± 0.046. In the case of AUGACUGUCACCUUCUCUGAGAGAUUAACA it was 0.771 ± 0.037. In the case of AUUACUGUCACCUUCUCUGAGAGAUUAACA it was 0.713 ± 0.032; in that of AUCACUGUCGCCUUCUCUGAGAGAUUAACA, 0.819 ± 0.053. In the case of UAGACUGUACCUUCUCUGAGAGAUUAACA it was 0.572 ± 0.044; in that of UAGUCUGUCUCCAUCUCUGAGAGAUUAACA, 0.509 ± 0.034; in that of UUCACUGUCACCUUCUCUGAGUAGAUUAACA, 0.0213 ± 0.0063. Take UAGUGACAGACCUUACUCUGAGAGAUUAACA: the “pre-steady-state target cleavage rate” value was found to be 0.0198 ± 0.0041. In the case of UAGUCUGUCACCUUCUGUCAGAGAUUAACA it was 0.01 ± 0.0034. In the case of UACACUGUCACCUUGUCUGAGAGUUUAACA it was 0.442 ± 0.11. In the case of AUACUGUCACCUUCUCUGAGAGAUUAACA it was 0.756 ± 0.043.

UAGUGACAGUCCUUCUCUGAGAGAUAAUCA: the “pre-steady-state target cleavage rate” value was found to be 0.00284 ± 0.0022. As for UAGACUCACACCUUCUCUGAGAGAUUAUGA, the “pre-steady-state target cleavage rate” value came to 0.0733 ± 0.015. In the case of AGUCACUGUCACCUUCUCUGAGAGAUUAACA it was 0.833 ± 0.057; in that of UACACUAGUCACCUUCUCUGAGAGAUUAACA, 0.663 ± 0.029. For the sequence UAGACUGUCACCUUUCUCUGAGAGAUUAACA, the “pre-steady-state target cleavage rate” value came to 0.538 ± 0.039. In the case of AUGACUGUCACCUUCUCUGAGAGAUUAAGA it was 0.205 ± 0.028; in that of UUCACUGUCACCUUCUCUCUGAGAUUAACA, 0.0263 ± 0.0076. In the case of UAGACUGUGACCUUCUCUGAGAGAUUAUCA it was 0.246 ± 0.033; in that of UAGAGCUGUCACCUUCUCUGAGAGAUUAACA, 0.706 ± 0.047.

For the sequence UAGUGACAGUCCUUCUCUGAGGGAUUAACA, the “pre-steady-state target cleavage rate” value was found to be 0.0348 ± 0.0076. In the case of AUGACUGUCACCAUCUCUGAGAGAUUAACA it was 0.817 ± 0.06; in that of UCCACUGUCACCUUCUCUGAGAGAUUAACA, 0.68 ± 0.028; in that of UUCACCUGUCACCUUCUCUGAGAGAUUAACA, 0.73 ± 0.033. In the case of UAGACUGUCACAUUCUCUGAGAGAUUAACA it was 0.77 ± 0.051.
